Assay outcomes (PubChem)
An excerpt weighted towards active compounds, which were near 3.4% of everything screened.
GalR3 antag = antagonists of human GalR3 | O60755 | HEK293 GalR3-CNG cAMP membrane potential fluorescence; galR3 body fused to GalR1 C-terminus | inhibition, % at 3 µM | actives 0.44% (n = 360,000) | AID 651719;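 active = inhibition above the screen-wide average plus 3 SD, cut at about 13% in these data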;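 also: forskolin and galanin both at EC90 stimulate the cells; cAMP rise reported by CNG channel membrane potential dye signal; 0% = forskolin plus galanin with DMSO and 100% = forskolin alone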
Cardio protect = myocardial damage modulation in H9c2 cells | actives 0.63% (n = 360,000) | protection from H2O2 cell death, % at 20 µM | H9c2 cardiomyocytes, H2O2 injury protection, ATPLite, 2 h;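 active = compounds giving at least 50% protection of heart cells from peroxide-induced death in the single-dose screen, raw or plate-pattern-corrected value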;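 also: 0% = DMSO wells with peroxide and 100% = DMSO wells without peroxide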
SMARCA2 activ = activators of SMARCA2 function | MG213 cells, MMTV-luciferase reporter, dexamethasone, overnight | activation, % at 9.1 µM | actives 1% (n = 370,000); in the data active = activation above about 7.8%;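 also: 0% = vehicle wells and 100% = reference activator wells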
Gli-Sufu block = Gli-Sufu pathway antagonism | actives 0.74% (n = 340,000) | Sufu-KO-LIGHT fibroblasts, Gli luciferase reporter luminescence | inhibition, % at 5 µM;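 active = inhibition above about 55%, limit read from the data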;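 also: 0% = DMSO-treated cells and 100% = wells with medium but no cells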
NR2F2 inh = NR2F2 (human) inhibition, primary screen; inhibition, % at 8.6 µM; HEK293T NGFI-A luciferase reporter, luminescence; actives 0.7% (n = 370,000); AID 686940;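 active = inhibition above a per-plate cutoff, mean inhibition of test wells between control levels plus 3 SD, cut at about 38% in these data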;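 also: cells cotransfected with COUP-TFII expression vector driving the NGFI-A reporter; 0% = median of COUP-TF2 test wells and 100% = reporter-only cells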
Target sequence (P24468 whole entry, looked up): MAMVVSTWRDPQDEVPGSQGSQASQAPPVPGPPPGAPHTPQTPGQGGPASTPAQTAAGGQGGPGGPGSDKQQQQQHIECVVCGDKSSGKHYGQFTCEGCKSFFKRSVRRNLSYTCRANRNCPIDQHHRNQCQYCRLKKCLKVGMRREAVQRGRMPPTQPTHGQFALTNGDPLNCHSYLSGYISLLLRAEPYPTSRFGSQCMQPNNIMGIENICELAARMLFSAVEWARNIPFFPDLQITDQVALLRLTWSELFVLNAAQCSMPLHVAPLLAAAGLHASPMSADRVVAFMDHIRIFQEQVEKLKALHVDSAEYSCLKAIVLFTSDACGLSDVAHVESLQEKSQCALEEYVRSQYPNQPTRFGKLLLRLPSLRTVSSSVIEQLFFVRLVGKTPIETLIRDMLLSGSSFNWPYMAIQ
GAA850 FXN act = activators of GAA850 frataxin (FXN) promoter; HEK293 lucGAA850 FXN promoter luciferase reporter, 24 h; percent of 10 µM SAHA response; activation, % at 6 µM; actives 0.56% (n = 360,000);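 active = activation above the average of all compounds screened plus 3 SD, cutoff fixed separately per campaign, cut at about 7.5% in these data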;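 also: 0% = DMSO wells and 100% = 10 µM SAHA wells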
Gli-Sufu confirm = confirmation of Gli-SUFU pathway antagonists | shares compounds with Gli-Sufu block | Sufu-KO-LIGHT cells, Gli luciferase reporter, luminescence | inhibition, % at 5 µM | actives 40% (n = 2,500) | AID 602428;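 active = mean inhibition at 5 µM reaching about 45%, limit read from the data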;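 also: plate controls were DMSO-treated cells for no effect and wells lacking cells for full effect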
Gli cytotox = counter-screen for Gli-SUFU antagonists: cytotoxicity; actives 32% (n = 2,500); shares compounds with Gli-Sufu block; cytotoxicity, % at 5 µM; AID 651994; Sufu-KO-LIGHT cells cytotoxicity, ATP luminescence;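 active = mean cytotoxicity at 5 µM above about 25%, limit read from the data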;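 also: cells exposed to compound overnight for roughly 16 to 18 hours; plate controls were DMSO wells with cells for no effect and medium without cells for full effect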
Wnt3a counter = counter-screen for Gli-SUFU antagonists: Wnt3a reporter inhibition | shares compounds with Gli-Sufu block | inhibition, % at 6.25 µM | Wnt-LIGHT cells, Wnt3a-driven luciferase reporter, luminescence | actives 20% (n = 2,500);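 active = mean inhibition above about 25%, limit read from the data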
* = called active by the depositor; x = not tested or not shown.

SMILES | GalR3 antag | Cardio protect | SMARCA2 activ | Gli-Sufu block | NR2F2 inh | GAA850 FXN act | Gli-Sufu confirm | Gli cytotox | Wnt3a counter
CCCN(CCC)C(=O)NC1CC(=O)N(c2ccc(OC)cc2)C1 (centres undefined) | 2 | 4 | 0 | -1 | -8 | -1 | x | x | x
Cc1cc(C)cc(C(O)c2ncc(-c3cccc(C(F)(F)F)c3)[nH]2)c1 (centres undefined) | -6 | -11 | -4 | x | -4 | -1 | x | x | x
CCOc1ccc(CN(C)CC(=O)Nc2ccccc2C(=O)NC2CC2)cc1 | -1 | 2 | 0 | 0 | 2 | 2 | x | x | x
CC(C)NC(=O)N[C@@H]1C[C@@H]2O[C@@H](CO)CC[C@@H]2O[C@@H]1CCc1ccc(-c2ccccc2F)cc1 | x | x | -4 | x | -1 | x | x | x | x
O=C(Nc1cccc(S(=O)(=O)Nc2ccc(Cl)cc2)c1)c1ccc(Cl)nc1 | 73* | -9 | -4 | 68* | 82* | -7 | 64* | 39* | 23
O=C(NCC1CCCO1)c1nn2c(C(F)(F)F)cc(-c3ccc(Br)o3)nc2c1Br (centres undefined) | -6 | 10 | -2 | 56* | -12 | 1 | 18 | 15 | -2
Cn1c(=O)c2c(nc(SCC(=O)NCc3ccc4c(c3)OCO4)n2Cc2ccc(Cl)cc2)n(C)c1=O | 3 | 17 | -1 | 62* | -5 | 3 | 27 | -7 | -25
O=C(CCc1ccccc1)N[C@H]1[C@@H](OC(=O)c2cnccn2)CCC[C@@]12C(=O)N(Cc1ccccc1)c1ccccc12 | x | x | -2 | x | 1 | x | x | x | x
CC(=O)Nc1nnc(SCc2ccc(C(=O)Nc3ccccc3F)cc2)s1 | -3 | -3 | -1 | -7 | -1 | 2 | x | x | x
COc1ccc(-c2cc(C#N)nc(Oc3ccc(Cl)cc3)n2)cc1 | -5 | -8 | -3 | -5 | 9 | 3 | x | x | x
CCN(CC)c1ccc(CNc2nc3ccccc3n2CCN2CCCCC2)cc1 | -6 | -21 | -4 | 67* | 7 | -5 | 42 | 23 | 16
CCOC(=O)c1cc([N+](=O)[O-])sc1NC(=O)c1ccc(S(=O)(=O)N2CC3(C)CC2CC(C)(C)C3)cc1 (centres undefined) | 2 | -14 | -3 | 71* | -15 | 0 | 82* | 27* | 50*
O=C(NCCc1nc2ccccc2n1CCOc1ccc2cccnc2c1)C1CCCCC1 | x | x | x | x | 12 | x | x | x | x
CCOC(=O)Cc1csc(NC(=O)Nc2ccc(OC(F)(F)F)cc2)n1 | -6 | -16 | -10 | 0 | 14 | 1 | x | x | x
CCOC(=O)CC[C@H]1CC[C@]2(CCCN(Cc3ccccc3)C2)O1 | x | x | 1 | x | -15 | x | x | x | x
CCn1cc(CNC(=O)C2CCC(=O)N(Cc3ccccc3F)C2)cn1 (centres undefined) | -7 | 3 | 0 | 51 | 4 | -1 | 21 | -2 | 15
CCCCCN(C(=O)NC(=O)Nc1ccccc1C)S(=O)(=O)c1ccccc1 | 2 | 0 | 1 | -4 | -8 | 2 | x | x | x
O=C(c1cc(-c2ccc(Cl)cc2Cl)on1)N1CCCC1 | -1 | -17 | 0 | -10 | -22 | -1 | x | x | x
Cc1c(Cl)c(C(=O)NNC(=S)Nc2ccc(F)cc2)nn1C | -2 | -3 | 4 | -10 | -13 | 4 | x | x | x
CCOc1cccc(/C=N/NC(=O)c2cccnc2)c1O | -1 | 34 | -3 | 59* | -10 | -2 | 30 | 15 | 33*
COc1ccc(S[C@]2(C(=O)NC3CC3)CC(=O)N[C@@H]2c2ccc(OC)cc2)cc1 | x | x | -2 | x | -3 | x | x | x | x
COc1cc(C(=O)NNC(=S)NC(=O)c2ccc(F)cc2)cc(OC)c1OC | -4 | 2 | 0 | 57* | 5 | 2 | 14 | 18 | -19
O=C(C[C@@H]1C/C=C\C[C@@H](NC(=O)OCC2c3ccccc3-c3ccccc32)C(=O)OC[C@@H](Cc2ccccc2)NC1=O)NCCO | -1 | -26 | -1 | 54 | 10 | -1 | 62* | 28* | -69
COc1ccc(O)c(/C=N/NC(=O)c2ccc(CSc3nc(C)cc(C)n3)cc2)c1 | 4 | 57* | -7 | 63* | 17 | -2 | 48* | 19 | 41*
COC(=O)[C@@]12CCCCC=C1N(CCc1ccc(Cl)cc1)C(=O)[C@H]2CC(=O)NCc1cccc(C(F)(F)F)c1 | x | x | -3 | x | -8 | x | x | x | x
SMILES | GalR3 antag | Cardio protect | SMARCA2 activ | Gli-Sufu block | NR2F2 inh | GAA850 FXN act | Gli-Sufu confirm | Gli cytotox | Wnt3a counter
O=C(N[C@H]1C/C=C\C[C@@H](CC(=O)N(CCO)Cc2ccccc2)C(=O)NC[C@H](c2ccccc2)OC1=O)OCC1c2ccccc2-c2ccccc21 | 5 | -6 | -1 | 59* | -4 | -3 | 59* | 16 | 34*
CN(Cc1ccc(F)cc1)C(=O)C(Cc1ccccc1)NC(=O)c1ccccc1 (centres undefined) | 2 | 46 | -2 | 2 | -5 | 0 | x | x | x
COc1ccc(OC)c(NC(=O)C2CCN(S(=O)(=O)c3c(C)noc3C)CC2)c1 | 8 | -2 | -3 | 94* | 5 | 1 | 25 | -2 | 7
CCCCCCC12Cc3cc(OC)c(OC)cc3C(O1)C1=C(O2)C(C)(C)CCC1=O (centres undefined) | -5 | x | -5 | x | 0 | x | x | x | x
CC(=O)N1CC=CC1(CC(C)C)C(=O)NCCc1c[nH]c2ccccc12 (centres undefined) | -5 | 2 | 1 | 95* | -2 | 2 | 26 | -4 | -22
O=C(COc1ccc(Cl)cc1Cl)NC(=S)N1CCCc2ccccc21 | 0 | -8 | 1 | 53 | 15 | -2 | 14 | 22 | 17
CN1/C(=C\C(=O)COC(=O)Cn2nnc(-c3ccccc3)n2)C(C)(C)c2ccccc21 | -5 | -18 | -5 | 71* | 10 | 0 | 68* | 43* | 34*
Cc1cc(C[n+]2cc(Br)ccc2N)c2ncccc2c1 | -7 | -25 | -4 | 52 | -12 | 1 | 53* | 34* | -3
Cc1cccc[n+]1CCCCCCCCCC[n+]1ccccc1C | -6 | -8 | -5 | 19 | 30 | -2 | x | x | x
CC(=O)Nc1ccc(CNc2ncnc3ccc(-c4c(C)noc4C)cc23)cc1 | -3 | -21 | -1 | 73* | -118 | 2 | 78* | 31* | -22
